Hit rate of the full screen: of about 220,000 compounds, about 5,700 (2.6%) were called active. A call without a number means that no potency is given here. About 18% were inconclusive and are not listed. The sample holds actives, similar compounds and a random draw of the others, so the mix is not that of the screen. The call rests on the fitted dose curve; in most records, active means well fitted inhibition curve with a large enough effect; inconclusive means small, poorly fitted or top-dose-only effect; inactive means no such curve, though single readings can be large or run the other way.
target: Lysine-specific demethylase 5B (Homo sapiens) (UniProt Q9UGL1); test: Primary screen for KDM5B Histone Demethylases FDH-coupled qHTS; settings: FDH-coupled NADH fluorescence (FDH is formaldehyde dehydrogenase); series mostly up to 57.7 µM; further: nearly all actives have a fitted effect of over 70% in size
Sequence (Q9UGL1 whole entry, looked up): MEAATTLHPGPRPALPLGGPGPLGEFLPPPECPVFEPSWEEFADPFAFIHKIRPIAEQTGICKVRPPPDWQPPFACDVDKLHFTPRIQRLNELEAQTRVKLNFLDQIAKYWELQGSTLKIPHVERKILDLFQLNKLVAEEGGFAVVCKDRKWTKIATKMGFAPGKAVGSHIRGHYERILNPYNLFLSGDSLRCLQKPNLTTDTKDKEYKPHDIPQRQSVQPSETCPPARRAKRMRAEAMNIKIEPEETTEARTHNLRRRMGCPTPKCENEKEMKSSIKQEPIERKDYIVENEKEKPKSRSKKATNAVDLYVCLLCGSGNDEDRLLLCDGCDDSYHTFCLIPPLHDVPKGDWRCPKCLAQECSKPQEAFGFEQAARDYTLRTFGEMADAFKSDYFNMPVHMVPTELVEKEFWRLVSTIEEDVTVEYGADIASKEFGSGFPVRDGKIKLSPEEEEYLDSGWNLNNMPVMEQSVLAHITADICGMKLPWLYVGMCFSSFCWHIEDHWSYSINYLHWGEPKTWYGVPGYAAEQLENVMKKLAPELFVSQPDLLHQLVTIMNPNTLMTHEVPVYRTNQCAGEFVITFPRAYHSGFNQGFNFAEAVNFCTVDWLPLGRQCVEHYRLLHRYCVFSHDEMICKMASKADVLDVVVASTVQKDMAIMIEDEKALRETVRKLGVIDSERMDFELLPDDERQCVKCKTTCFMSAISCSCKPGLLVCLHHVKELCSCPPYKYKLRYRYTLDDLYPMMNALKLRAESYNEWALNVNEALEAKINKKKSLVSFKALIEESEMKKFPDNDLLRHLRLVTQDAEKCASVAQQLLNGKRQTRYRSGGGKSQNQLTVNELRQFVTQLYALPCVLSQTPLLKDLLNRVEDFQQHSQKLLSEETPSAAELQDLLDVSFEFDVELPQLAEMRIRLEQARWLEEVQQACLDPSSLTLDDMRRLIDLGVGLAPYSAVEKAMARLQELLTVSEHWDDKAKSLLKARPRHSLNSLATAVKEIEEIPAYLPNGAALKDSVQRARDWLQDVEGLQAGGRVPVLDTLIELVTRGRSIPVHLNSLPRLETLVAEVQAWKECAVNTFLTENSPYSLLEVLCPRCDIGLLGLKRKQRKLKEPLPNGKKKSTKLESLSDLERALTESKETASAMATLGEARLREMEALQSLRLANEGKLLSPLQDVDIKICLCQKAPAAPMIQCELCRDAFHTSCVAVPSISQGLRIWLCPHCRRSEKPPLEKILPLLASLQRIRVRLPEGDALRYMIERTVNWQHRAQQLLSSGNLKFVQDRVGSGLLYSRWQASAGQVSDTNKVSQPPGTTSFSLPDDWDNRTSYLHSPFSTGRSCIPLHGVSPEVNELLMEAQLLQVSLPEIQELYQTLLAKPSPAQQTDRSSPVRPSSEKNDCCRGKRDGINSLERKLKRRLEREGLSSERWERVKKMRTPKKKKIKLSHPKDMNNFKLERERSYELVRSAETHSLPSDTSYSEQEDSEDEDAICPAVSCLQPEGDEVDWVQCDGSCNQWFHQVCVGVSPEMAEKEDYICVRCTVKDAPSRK
Source text: Assay Submitter (PI): Qin Yan, Ph.D. (Yale University) and Xiaodong Cheng, Ph.D. (MD Anderson) This project was funded as part of the NCI NEXT Program and Chemical Biology Consortium (CBC) The histone demethylases, KDM5A and KDM5B catalyze the demethylation of lysine 4 on histone H3 (H3K4me3/2). They are overexpressed in a variety of cancers and have been implicated in cancer cell growth, metastasis, drug resistance, and tumor growth. KDM5A is amplified and overexpressed in breast and gastric cancer; and is translocated in leukemia. While KDM5B is highly expressed in human mammary tumors and breast cancer cell lines, but not in normal adult breast tissue. Moreover, knockdown of KDM5B leads to upregulation of tumor suppressor genes, including BRCA1. The goal of this project is to employ qHTS to identify selective small molecule inhibitors of KDM5A/B demethylase activity to better understand the role of KDM5 in cancer and to develop novel therapies. We employed an FDH-coupled assay previously reported by Sakurai et al. to monitor in vitro KDM5 demethylase activity. Compounds showing dose response inhibition are re-acquired, validated, and tested for non-specific interference with the formaldehyde dehydrogenase (FDH) counterscreen. True inhibitors are validated using an AlphaLisa secondary screen, which employs an H3K4(me2-1)-specific antibody to monitor demethylation of a biotin-tagged H3K4(me3) peptide substrate. Inhibitors are profiled against KDM4A and KDM6A AlphaLisa counterscreens to determine level of demethylase specificity; and against the TruHits counterscreen to eliminate non-specific inhibitory activity on the AlphaLISA detection method. Selective inhibitors identified from the primary and secondary screening are tested in cells using immunofluorescence to monitor global H3K4 tri-methylation as a measure of KDM5A/B inhibition. Early Translation Branch (ETB) National Center for Advancing Translational Sciences (NCATS), Rockville, MD National Institute of Health (NIH), Bethesda, Maryland [1] Sakurai, M et al. A miniaturized screen for inhibitors of Jumonji histone demethylases. Mol Biosyst. 2010 Feb;6(2):357-64. doi: 10.1039/b912993f. Epub 2009 Oct 8.
Materials: 1536-well Black, solid bottom, medium binding assay plate is purchased from Greiner Bio-one. The enzymes (KDM5B) and substrate (H3K4me3/2) are provided by the principal investigators. The buffer for this assay is composed of 50mM HEPES at pH 7.5 with 0.01% Tween-20. FDH coupled Demethylase qHTS protocol: Three microliter enzyme mix (buffer + 200nM KDM5BDeltaAP final concentration) is dispensed into the assay plate using the BioRAPTR Flying Reagent Dispenser (FRD; […]). Compound (at various final concentration) and control solution is pin transferred to the assay plate using the Kalypsys 1536-pin tool apparatus. The assay plate is incubated for 10 min at room temperature followed by addition of 1uL substrate mix (buffer + 100uM ascorbic acid, 50uM ferrous ammonium sulfate, 12.5uM H3K4Me3, 25uM a-ketoglutarate, 0.25 mM NAD+, 0.25 U/mL formaldehyde dehydrogenase using the FRD yielding a total reaction volume of 4 uL. Initial fluorescence (Read1) is detected using the PerkinElmer ViewLux plate reader equipped with 340 nm excitation and 450 nm emission filters. The final fluorescence (Read2) signal is obtained after 30 min of room temperature incubation. Delta RFU is calculated (Read2 - Read1) and is used to generated dose response curves.
Potency means the concentration at half of the fitted maximal effect.

How did the Potency turn out when `COc1ccc(-c2cc([C@H]3CN4CC[C@H]3C[C@@H]4COC(=O)NC(C)C)nc(C)n2)cc1` was run?
Its Potency is 28.2 µM (active).

With `COc1ccc(/C=C\[N+](=O)[O-])c(OC)c1` as the compound, how does the Potency read?
Its Potency is “inactive”.

Which Potency does the source give for `O=C(COc1ccccc1)N1C[C@@H]2C[C@H](C1)c1c(-c3ccccc3F)ccc(=O)n1C2` here?
Its Potency is “inactive”.

Which Potency does the source give for `COc1ccccc1-c1cc([C@H]2CN3CC[C@H]2C[C@@H]3CNC(=O)c2ccco2)n(C)n1` here?
Its Potency is “inactive”.

How did the Potency turn out when `Cc1nc(-c2ccc(C(F)(F)F)cc2)cc([C@H]2CN3CC[C@H]2C[C@@H]3CNC(=O)c2ccco2)n1` was run?
The Potency was “inactive”.

How did the Potency turn out when `COc1cc2c(cc1Oc1cccc(N(C)C)c1)NC(=O)C21CCN(Cc2ccccn2)CC1` was run?
The Potency was “inactive”.

Which Potency does the source give for `C=C[C@H]1CN2CC[C@H]1C[C@@H]2CNCc1ccc(C(F)(F)F)cc1` here?
The Potency was “inactive”.

`Cc1nc(C)c(C(=O)N2[C@H]3CC[C@@H]2c2cnc(-c4ccccc4)nc2C3)s1` was tested. Which Potency did it give?
The Potency was “inactive”.

For `CCCS(=O)(=O)NC[C@H]1C[C@@H]2CCN1C[C@@H]2c1cc(-c2ccccc2)nc(C)n1`, which Potency is on record?
The Potency was “inactive”.

`O=C(NC1CCCCC1)N1C[C@@H]2C[C@H](C1)c1c(-c3ccccc3F)ccc(=O)n1C2` was tested. Which Potency did it give?
The Potency was “inactive”.

For `O=C(Nc1ccc(Cl)cc1)N1C[C@@H]2C[C@H](C1)c1c(-c3ccccc3F)ccc(=O)n1C2`, which Potency is on record?
Its Potency is “inactive”.

`CN(C)C(=O)Oc1ccc2c(=O)c(-c3ccc(Br)cc3)c(C(F)(F)F)oc2c1` was tested. Which Potency did it give?
Its Potency is “inactive”.

How did the Potency turn out when `COC1CN(c2ccc(C)cc2)C12CCNCC2` (stereo not given) was run?
The Potency was “inactive”.

For `Cc1ccc(C(=O)N2[C@H]3CC[C@@H]2c2cnc(-c4ccccc4)nc2C3)c(C)c1`, which Potency is on record?
Its Potency is “inactive”.

`CCCS(=O)(=O)N1C[C@@H]2C[C@H](C1)c1ccc(-c3ccccc3C)c(=O)n1C2` was tested. Which Potency did it give?
Its Potency is 39.8 µM (active).

`c1ccc(CCN2CCC3(CC2)OCCO3)cc1` was tested. Which Potency did it give?
The Potency was “inactive”.

With `O=C(Nc1ccc2n(c1=O)C[C@H]1C[C@@H]2CN(C(=O)c2ccccn2)C1)c1ccc(F)cc1` as the compound, how does the Potency read?
The Potency was “inactive”.

With `COc1ccccc1-c1cc([C@H]2CN3CC[C@H]2C[C@@H]3CNC(=O)c2ccco2)nc(C)n1` as the compound, how does the Potency read?
Its Potency is 31.6 µM (active).

Which Potency does the source give for `Cc1ccc(C(=O)NC[C@H]2C[C@@H]3CCN2C[C@@H]3c2cc(-c3ccco3)nc(C)n2)cc1` here?
Its Potency is 39.8 µM (active).

Which Potency does the source give for `CC1(C)NN1CCCCN1NC1(C)C` (stereo not given) here?
Its Potency is “inactive”.

How did the Potency turn out when `Cc1ccc(CN2CCC3(CCNCC3)C2)c(O)c1` was run?
Its Potency is “inactive”.

How did the Potency turn out when `O=C(Nc1ccccc1)N1C[C@@H]2C[C@H](C1)c1c(-c3ccc(Cl)cc3)ccc(=O)n1C2` was run?
Its Potency is “inactive”.

How did the Potency turn out when `COc1ccc(C(=O)NC[C@H]2C[C@@H]3CCN2C[C@@H]3c2cc(-c3ccccc3)nn2C)cc1` was run?
Its Potency is “inactive”.

With `Cn1nc(-c2cccs2)cc1[C@H]1CN2CC[C@H]1C[C@@H]2CNC(=O)Nc1ccccc1` as the compound, how does the Potency read?
The Potency was “inactive”.

Which Potency does the source give for `Cc1ccc(NC(=O)N(Cc2ccc3c(c2)OCO3)C2CCN(Cc3ccccc3)CC2)cc1F` here?
Its Potency is “inactive”.

For `Cc1nc(-c2ccccc2)cc([C@H]2CN3CC[C@H]2C[C@@H]3CNC2CCOCC2)n1`, which Potency is on record?
The Potency was “inactive”.

Which Potency does the source give for `O=C(c1ccncc1)N1C[C@@H]2C[C@H](C1)c1ccc(C3CCCCC3)c(=O)n1C2` here?
The Potency was “inactive”.

`COc1ccccc1-c1cc([C@H]2CN3CC[C@H]2C[C@@H]3CNC(C)=O)n(C)n1` was tested. Which Potency did it give?
Its Potency is “inactive”.

How did the Potency turn out when `COc1ccc(-c2cc([C@H]3CN4CC[C@H]3C[C@@H]4CNC(=O)C3CCCCC3)n(C)n2)cc1` was run?
The Potency was “inactive”.

For `CCOC(=O)c1c(C)n(Cc2ccccc2Cl)c2ccc(O)cc12`, which Potency is on record?
The Potency was “inactive”.

Which Potency does the source give for `Cc1nc(-c2ccc(N(C)C)cc2)cc([C@H]2CN3CC[C@H]2C[C@@H]3CNC(=O)C2CCC2)n1` here?
Its Potency is 39.8 µM (active).

With `CC(C)(C)NC(=O)NC(=O)CCl` as the compound, how does the Potency read?
The Potency was “inactive”.

`COc1ccc(-c2cc([C@H]3CN4CC[C@H]3C[C@@H]4CNC(=O)C3CC3)n(C)n2)cc1OC` was tested. Which Potency did it give?
The Potency was “inactive”.

With `Cc1ccccc1-c1ccc2n(c1=O)C[C@H]1C[C@@H]2CN(C(=O)CSCC(=O)O)C1` as the compound, how does the Potency read?
The Potency was 39.8 µM (active).

How did the Potency turn out when `CC(=O)Nc1ccc(-c2ccc3n(c2=O)C[C@H]2C[C@@H]3CN(C3CCN(C)CC3)C2)cc1` was run?
Its Potency is 39.8 µM (active).

Reference: PubChem BioAssay AID1347165 (National Center for Advancing Translational Sciences (NCATS), 2019)
